{"source": "PubChem BioAssay (Tox21)", "note": "Results filed as inconclusive are left out. Entries that show only a call come without a potency. Calls of active or inactive are those of the source. Unless noted, calls come from the whole dose curve; as a rule, active = well fitted cell-killing curve with a large enough effect in the repeat runs; inconclusive = weak or mixed curves; inactive = flat fitted curve, though single readings scatter. Where a SMILES comes first, the peptide text is derived from it. [ ]: non-standard residue; d: D form. pGlu = O=C1CC[C@@H](C(=O)O)N1", "data": [{"assay": "qHTS assay to identify small molecule agonists of the progesterone receptor (PR) signaling pathway - cell viability counter screen (AID 1346799; calls by dose curve; note: nearly all actives have a fitted effect of over 45% in size)", "conditions": "PR-UAS-bla HEK293T viability, CellTiter-Glo luminescence, 16 h; series mostly up to 92.4 µM", "outline": "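Cytotoxicity in PR-bla HEK293T cells: 16 h compound, 37C; CellTiter-Glo added post-FRET read; luminescence after 30 min RT.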", "values": [{"compound": "O=[N+]([O-])c1cncn1CCN1CCOCC1", "Potency": "inactive"}, {"compound": "CC1(C)[C@@H]2CC[C@@]1(C)[C@H](O)C2", "Potency": "inactive"}, {"compound": "CCN[C@H]1C[C@H](C)S(=O)(=O)c2sc(S(N)(=O)=O)cc21", "Potency": "inactive"}]}, {"assay": "qHTS assay to identify small molecule antagonists of the TGF-beta/Smad signaling pathway - cell viability counter screen (AID 1346824); note: nearly all actives have a fitted effect of over 50% in size", "conditions": "SBE-bla HEK293T viability, CellTiter-Glo luminescence; series mostly up to 76.8 µM", "outline": "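SBE-bla HEK 293T cells, incubated overnight, then compound plus 0.25 ng/mL TGF-beta1 (stock added) for 5 hr at 37 C. Viability was read in the same wells by CellTiter-Glo luminescence after 30 min at room temperature.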", "values": [{"compound": "CC1(C)OC[C@@H](COC(=O)CCc2ccc(OC[C@@H](O)CNCCNC(=O)N3CCOCC3)cc2)O1", "outcome": "inactive"}, {"compound": "CCC(C(=O)NC(=O)NC(C)=O)c1ccccc1", "note": "(stereo unspecified)", "outcome": "inactive"}, {"compound": "CC(C)(N)C#N", "outcome": "inactive"}, {"compound": "CN1C(C)(C)CC(O)CC1(C)C", "outcome": "inactive"}, {"compound": "O=C(c1ccccc1)C1(O)CCCCC1", "outcome": "inactive"}, {"compound": "[O-][n+]1cccc(CO)c1", "outcome": "inactive"}, {"compound": "CCNC(=O)[C@@H]1CCCN1C(=O)[C@H](CCCN=C(N)N)NC(=O)[C@H](CC(C)C)NC(=O)CNC(=O)[C@H](Cc1ccc(O)cc1)NC(=O)[C@H](CO)NC(=O)[C@H](Cc1c[nH]c2ccccc12)NC(=O)[C@H](Cc1cnc[nH]1)NC(=O)[C@@H]1CCC(=O)N1", "note": "([pGlu]HWSYGLRP-NHEt)", "outcome": "inactive"}, {"compound": "CC(C)CC(C)(N)C#N", "note": "(stereo unspecified)", "outcome": "inactive"}, {"compound": "O=C(O)CCSCCC(=O)O", "outcome": "inactive"}, {"compound": "CC(COc1ccccc1)NN", "note": "(stereo unspecified)", "outcome": "inactive"}, {"compound": "C=CC(=O)OCCCl", "outcome": "inactive"}, {"compound": "NS(=O)(=O)Cc1noc2ccccc12", "outcome": "inactive"}, {"compound": "CCNS(=O)(=O)c1ccc(C)cc1", "outcome": "inactive"}, {"compound": "CC(=O)NC(=O)c1ccccc1O", "outcome": "inactive"}, {"compound": "OCCCCCO", "outcome": "inactive"}, {"compound": "O=C(CO)[C@@H](O)[C@H](O)[C@H](O)CO", "outcome": "inactive"}, {"compound": "C=CC(C)(CCC=C(C)C)OC(=O)CC", "note": "(stereo unspecified)", "outcome": "inactive"}, {"compound": "CN(C)[C@@H]1C(=O)C(C(=O)NCN2CCCC2)=C(O)[C@@]2(O)C(=O)C3=C(O)c4c(O)cccc4[C@@](C)(O)C3C[C@@H]12", "note": "(stereo partly specified)", "outcome": "inactive"}]}]}
